Screen size: about 370,000 compounds; about 3,000 (0.81%) were called active.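 How the source made its calls: active means activity above about 14% (limit read from the data; passing the limit was not always enough); inactive means the rest.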 The sample as a whole holds a higher share of actives than the screen did.
target: Nuclear receptor subfamily 1 group D member 1 (Homo sapiens) (UniProt P20393); assay: modulators of Rev-erb alpha DNA binding, primary screen, biochemical, FITC-DNA, fluorescence polarization, uHTS (AID 1259318); settings: Rev-erbα–FITC-DNA binding, 90 min, at 10 µM, active compounds read high;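 further: 0% = DMSO wells with 35 nM protein and 100% = DMSO wells with 750 nM protein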
Sequence (P20393 whole entry, looked up): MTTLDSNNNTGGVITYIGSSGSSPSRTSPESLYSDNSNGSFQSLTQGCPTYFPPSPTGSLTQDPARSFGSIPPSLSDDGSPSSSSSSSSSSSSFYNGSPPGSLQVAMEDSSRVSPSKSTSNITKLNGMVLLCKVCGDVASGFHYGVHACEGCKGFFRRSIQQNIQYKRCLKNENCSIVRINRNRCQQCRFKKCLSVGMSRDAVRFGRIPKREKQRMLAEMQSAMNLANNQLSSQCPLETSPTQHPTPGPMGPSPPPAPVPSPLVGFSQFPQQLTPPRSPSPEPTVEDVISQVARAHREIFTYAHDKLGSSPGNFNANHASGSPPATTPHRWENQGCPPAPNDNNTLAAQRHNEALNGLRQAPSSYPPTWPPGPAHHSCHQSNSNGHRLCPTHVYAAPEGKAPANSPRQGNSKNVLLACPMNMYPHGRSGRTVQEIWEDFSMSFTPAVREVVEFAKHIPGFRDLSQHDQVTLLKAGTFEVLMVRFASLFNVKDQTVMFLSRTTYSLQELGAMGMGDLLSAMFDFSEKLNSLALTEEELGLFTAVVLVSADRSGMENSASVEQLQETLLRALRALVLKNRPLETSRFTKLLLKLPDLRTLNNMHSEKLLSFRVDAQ

Row | SMILES | activity
1 | CCC(C)[C@H]1O[C@]2(CC[C@@H]1C)C[C@@H]1C[C@@H](C/C=C(\C)[C@@H](O[C@@H]3C[C@H](OC)[C@H](O[C@H]4C[C@H](OC)[C@@H](O)[C@H](C)O4)[C@H](C)O3)[C@@H](C)/C=C/C=C3\CO[C@@H]4[C@H](O)C(C)=C[C@@H](C(=O)O1)[C@]34O)O2 (stereo partly specified) | 6.63% (inactive)
2 | C=CCn1c(=NC(=O)c2cccs2)sc2cc(NC(C)=O)ccc21 | 31.9% (active)
3 | CCOC(=O)c1ccc(NC(=O)c2c(NCc3ccccc3)[nH]c(=O)[nH]c2=O)cc1 | 19.9% (active)
4 | Nc1nc(/C(=C/CC(=O)O)C(=O)N[C@@H]2C(=O)N3C(C(=O)O)=CCS[C@H]23)cs1 | -0.02% (inactive)
5 | COc1ccc(OCC(=O)Nc2cc(C)c(Cl)cc2OC)c([N+](=O)[O-])c1 | 1.26% (inactive)
6 | CCCn1c(O)c(CN2CCCC(C)C2)c(C)c(C#N)c1=O (stereo unspecified) | 8.88% (inactive)
7 | Cc1cccc(NC(=O)CSc2nc3c(c(=O)[nH]2)CCC3)c1C | -4.62% (inactive)
8 | CC(=O)c1c(C)n([O-])c2ccccc2[n+]1=O | 4.5% (inactive)
9 | CCC1(C)NC(=O)N(CC(=O)N2CCN(c3cccc(Cl)c3)CC2)C1=O (stereo unspecified) | -2.92% (inactive)
10 | CCN(CC(=O)Nc1c(F)cccc1F)C(=O)C1CCC1 | -2.66% (inactive)
11 | CC(C)(C)c1ccc(S(=O)(=O)N2CCN(C(=O)c3ccc4c(c3)C(=O)N(Cc3ccncc3)C4=O)CC2)cc1 | -6.31% (inactive)
12 | Cn1c(=O)n(C)c2cc(/C=N/NC(=O)c3cccc(Br)c3)ccc21 | 49.2% (active)
13 | COCCNc1nc(-c2ccccc2)nc2c1oc1ccccc12 | 7.87% (inactive)
14 | O=C(c1cccs1)N1CCCC(c2nc(-c3ccc(F)cc3)no2)C1 (stereo unspecified) | 1.09% (inactive)
15 | CCOc1cc(-c2cc(-c3ccc(OC)cc3)nc(N)c2C#N)ccc1O | 31.7% (active)
16 | CCc1ccc(C(=O)NNC(=O)C2CCN(c3ncnc4sc(C)c(C)c34)CC2)cc1 | -5.39% (inactive)
17 | CCCCOc1ccc(N(CC(=O)NC(C)C)C(=O)CCC(=O)Nc2ccccn2)cc1 | -9.8% (inactive)
18 | CCCN1C(=O)C(NC(C)=O)c2cc(OC)ccc21 (stereo unspecified) | 1.76% (inactive)
19 | COc1ccc(N(C(=O)c2snc(C(N)=O)c2N)C(C(=O)NC2CCCC2)c2ccco2)cc1OC (stereo unspecified) | 4.63% (inactive)
20 | NC(=O)C1CCN(Cc2nc3c(Br)cc(Br)cc3c(=O)[nH]2)CC1 | -0.27% (inactive)
21 | CCOc1ccc2c(c1)cc(CN(C(=O)CC)C1CCCCC1)c1nnnn12 | -0.47% (inactive)
22 | CCn1c(=O)c2ccccc2n(CC(=O)N2CCCc3ccccc32)c1=O | -3.6% (inactive)

Row | SMILES | activity
23 | O=C(c1cccc(C(F)(F)F)c1)N1CC[C@H]2[C@H](CCCN2Cc2cc(F)cc(F)c2)C1 | 0.92% (inactive)
24 | COC(=O)[C@]1(C)N[C@H](CN(C)C(=O)c2ccc(C(C)(C)C)cc2)[C@@H]2C(=O)N(C)C(=O)[C@@H]21 | -0.45% (inactive)
25 | CCN(CC)C(=O)CS(=O)CC(=O)Nc1cc(OCCOC)c(Cl)cc1Cl (stereo unspecified) | -6.56% (inactive)
26 | Cc1cc(Br)cn2c(Cc3ccccc3C(F)(F)F)c(C3CCCCC3)nc12 | -1.46% (inactive)
27 | CCCC(=O)Nc1ncnc2c1ncn2C1O[C@@H]2COP(=O)(O)O[C@H]2[C@H]1OC(=O)CCC (stereo partly specified) | -3.72% (inactive)
28 | CS(=O)(=O)Nc1cccc(C2=NN(C(=O)c3cccc(F)c3)C(c3cccs3)C2)c1 (stereo unspecified) | 1.7% (inactive)
29 | COc1ccc(-c2c(C)cc3oc(=O)cc(-c4ccccc4)c3c2C)cc1C=O | 18.5% (active)
30 | O=C(CCC(=O)c1cccs1)NC1CCCCCC1 | 3.87% (inactive)
31 | CCC(=O)Nc1ccc2c(c1)C(=O)N(C)[C@@H]1CC[C@@H](CC(=O)NCCc3ccccc3)O[C@H]1CO2 | 15.2% (inactive)
32 | CCC(C)C1(C2CCCC2)NC(=O)NC1=O (stereo unspecified) | 16.3% (active)
33 | O=C(Nc1cccc(-n2cnnn2)c1)c1cccnc1 | 1.66% (inactive)
34 | O=C(Nc1ccc(O)cc1)c1ccccc1O | 3.46% (inactive)
35 | CCOc1cc(-c2conc2N)cc(OCC)c1OCC | -2.64% (inactive)
36 | CS(=O)(=O)N(Cc1ccccc1)c1ccc(C(=O)NN=C2CCCCCC2)cc1 | 1.02% (inactive)
37 | COc1ccc(-n2c(SCC(=O)Nc3ccccc3-c3ccccc3)nnc2-c2cccnc2)cc1 | -5.08% (inactive)
38 | CC(=O)C1(C(=O)Nc2nccs2)CC(c2ccccc2C(F)(F)F)=NO1 (stereo unspecified) | 2.17% (inactive)
39 | O=C(Nn1c(SCc2ccc([N+](=O)[O-])cc2)nc2ccccc2c1=O)c1ccc(F)cc1 | 0.27% (inactive)
40 | Cc1nc(Nc2ccccc2C)c2cnn(C)c2n1 | 3.28% (inactive)
41 | CC(Sc1ccccc1F)C(=O)Nc1cccc(S(=O)(=O)N2CCOCC2)c1 (stereo unspecified) | -3.07% (inactive)
42 | COc1ccc(-c2csc(NC(=O)c3ccc(N4C(=O)CCC4=O)cc3)n2)cc1OC | 19.3% (active)
43 | CCCOc1cc(C)c(S(=O)(=O)n2nnc3ccccc32)cc1C | -0.13% (inactive)
44 | COc1ccc(O)c(C(=O)c2cnc3c(c2)c(-c2ccc(F)cc2)c(C#N)c(=O)n3C)c1 | -4.88% (inactive)

Row | SMILES | activity
45 | CCCc1cc(=S)n2c([nH]c3ccccc32)c1C#N | -0.23% (inactive)
46 | COc1cccc(N2CCN(CC(=O)N(C)Cc3ccc(F)cc3)CC2)c1 | -5.17% (inactive)
47 | CN(C(=O)CSc1nnc(-c2ccc(C(C)(C)C)cc2)n1C)C1CCS(=O)(=O)C1 (stereo unspecified) | -0.03% (inactive)
48 | O=C(O)c1ccn(COc2ccc(Br)cc2)n1 | -0.74% (inactive)
49 | C=CCNC(=S)/N=c1/ccccn1Cc1ccccc1 | 3.96% (inactive)
50 | O=C(CN1CCC(NC(=O)C2CC2)CC1)Nc1ccccc1[N+](=O)[O-] | -2.64% (inactive)
51 | O=C(NCc1ccc2c(c1)OCO2)c1c(O)nc2sccn2c1=O | -1.37% (inactive)
52 | COC(=O)c1cccc(Cn2ccc3ccc(-c4ccc5ccn(C(=O)C6CCCCC6)c5c4)cc32)c1 | 33.7% (active)
53 | CCCOc1ccc(Oc2c(Cl)cnn(Cc3cccc4ccccc34)c2=O)cc1 | -0.89% (inactive)
54 | CCC1CCC2(CC1)NC(=O)N(CC(=O)Nc1ccc(OC)cc1)C2=O (stereo unspecified) | -2.27% (inactive)
55 | CCC1(C)CC(=O)NC1=O (stereo unspecified) | -6.13% (inactive)
56 | O=C1CC(c2cccc(F)c2)C2=C(CCCC2=O)N1 (stereo unspecified) | 1.68% (inactive)
57 | Cc1cc(NC(=O)CSc2nnc(-c3ccc(Cl)s3)o2)no1 | 6.3% (inactive)
58 | CCCCN(C)Cc1c(C)[nH]c2ccc(Cl)cc2c1=O | 3.27% (inactive)
59 | COc1cc(OC)cc(C(=O)NCCSCc2ccc(Cl)cc2)c1 | -1.8% (inactive)
60 | Cc1cc(C#N)c(SCC(N)=O)nc1-c1ccc(F)cc1 | -0.55% (inactive)
61 | N#Cc1ccc(-c2ccc(Cl)cc2)nc1Oc1ccc(F)cc1 | 6.3% (inactive)
62 | NC(=O)c1ncn([C@@H]2O[C@H](C(=O)O)[C@@H](O)[C@H]2O)n1 | -0.1% (inactive)
63 | CCc1cccc(NC(=S)N(CCN(C)C)C2CCN(C(C)C)CC2)c1 | -2.21% (inactive)
64 | CO/N=C(\C(=O)N[C@@H]1C(=O)N2C(C(=O)O)=CCS[C@H]12)c1csc(N)n1 | -1.64% (inactive)
65 | Cc1ccc(-c2nc3c(C)cc(Br)cn3c2Cc2ccccc2)cc1 | 27% (active)
66 | Nn1c(SCC(=O)Nc2cccc3ccccc23)nnc1-c1cc(-c2ccc(F)cc2)n[nH]1 | 0.84% (inactive)

Row | SMILES | activity
67 | Clc1ccc2nc(CSc3ccccc3)cn2c1 | 6.58% (inactive)
68 | Cc1cc(Br)cn2c(Cc3ccccc3C(F)(F)F)c(-c3ccc(Cl)cc3)nc12 | 24.8% (active)
69 | O=C1Nc2ccccc2C1=NN=Cc1ccco1 | -0.74% (inactive)
70 | COc1ccc(Cc2nnc(NC(=O)c3ccc(OC)cc3OC)s2)cc1 | 45.2% (active)
71 | CS(=O)(=O)c1ccc(-c2nnn(CC(=O)Nc3ccc4c(c3)OCCO4)n2)cc1 | 6.46% (inactive)
72 | CC(=O)C1=C(C)N(Cc2ccc(Cl)cc2)C(=S)NC1c1ccc(F)cc1 (stereo unspecified) | 0.1% (inactive)
73 | COc1ccc(C(=O)COC(=O)C(O)c2ccccc2)c(OC)c1 (stereo unspecified) | 7.39% (inactive)
74 | CCCN(CCC)CCCNC(=O)CNC(=O)c1nn(-c2ccc(OC)cc2)c(=O)c2ccccc12 | 2.42% (inactive)
75 | COc1cccc(-c2ccc(C#N)c(SCC(=O)NCCc3ccc(Cl)cc3)n2)c1 | 29.2% (active)
76 | O=C(Cn1c(=O)sc2ccccc21)Nc1ccc2c(c1)OCCO2 | 2.42% (inactive)
77 | Cn1c(N)cc(-c2ccc(F)cc2)c(C#N)c1=O | -1.46% (inactive)
78 | O=[N+]([O-])/C=C1\CCCCCN1 | -3.45% (inactive)
79 | CC(O)COc1ccccc1 (stereo unspecified) | -2.15% (inactive)
80 | CCOC(=O)c1c(C)oc2cc(Br)c(OCC(N)=O)cc12 | 27.8% (active)
81 | CCN(CC)C(=O)CC[C@@H]1CC[C@]2(CCCN(S(=O)(=O)C3CCCCC3)C2)O1 | -2.68% (inactive)
82 | CCc1ccccc1NC(=O)c1cc(-c2ccc3c(c2)OCO3)on1 | 21.2% (active)
83 | CCCCCC(=O)Nc1ccc(-c2cn3cccnc3n2)cc1 | -0.67% (inactive)
84 | Cc1ccc(C(=O)Nc2nnc(-c3cccs3)s2)cc1C | 22.5% (active)
85 | CCc1ccc2c(c1)NC(=O)C2(C)Cc1ccc(OC(F)(F)F)cc1 (stereo unspecified) | 4.7% (inactive)
86 | CCOC(=O)c1cc(-c2ccc(Cl)s2)nc2c1c(C)nn2C | 11.4% (inactive)

From PubChem BioAssay AID1259318 (Sanford-Burnham Center for Chemical Genomics, 2017)
